Binding signal data for 1 sequence are collected here from article PMC7862700, “An all-to-all approach to the identification of sequence-specific readers for epigenetic DNA modifications on cytosine”.

Holding throughout (experiment): DAPPL (digital affinity profiling via proximity ligation, sequencing); 10 mM Tris-HCl pH 7.5, 50 mM NaCl, 1 mM DTT, 4% glycerol, room temperature, 30 min; GST-TFs on glutathione beads, 16-mer random dsDNA library, 0.1% formaldehyde crosslink after washing; high values mean tight binding
Holding throughout (settings): protein: recombinant; tags: N-terminal GST; dsDNA, one strand shown

One assay addresses T1, FLI1 (Homo sapiens, UniProt Q01543 1-452).
T1 sequence: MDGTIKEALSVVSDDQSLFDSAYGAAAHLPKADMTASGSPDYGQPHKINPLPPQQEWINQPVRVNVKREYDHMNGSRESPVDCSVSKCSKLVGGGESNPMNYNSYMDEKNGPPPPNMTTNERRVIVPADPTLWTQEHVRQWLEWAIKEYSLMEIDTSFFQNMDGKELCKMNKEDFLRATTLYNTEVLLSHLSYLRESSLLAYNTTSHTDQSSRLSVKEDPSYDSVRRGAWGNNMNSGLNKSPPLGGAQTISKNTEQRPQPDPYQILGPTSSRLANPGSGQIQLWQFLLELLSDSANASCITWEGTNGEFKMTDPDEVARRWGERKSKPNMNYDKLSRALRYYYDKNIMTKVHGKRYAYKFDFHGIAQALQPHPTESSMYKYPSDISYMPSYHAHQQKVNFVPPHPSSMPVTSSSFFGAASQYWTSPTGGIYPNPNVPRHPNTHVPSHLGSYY
The essentials: (§1)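 Binding signal is defined as a hexamer's read frequency for one factor over its frequency for the tag-only sample. To obtain reads, GST-fused human transcription factors were expressed in yeast, captured on glutathione beads, barcoded with DNA and pooled with that sample. Pools met 200 nmole of a 16-mer random double-stranded DNA library in Tris/NaCl/DTT/glycerol buffer for 30 min at room temperature before washing, 0.1% formaldehyde crosslinking, proximity ligation (BsaI/T4 ligase, 1 h, 37 °C), PCR and Illumina NextSeq500 sequencing.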

Another assay addresses T2, ELK1 (Homo sapiens, UniProt P19419 1-428).
T2 sequence: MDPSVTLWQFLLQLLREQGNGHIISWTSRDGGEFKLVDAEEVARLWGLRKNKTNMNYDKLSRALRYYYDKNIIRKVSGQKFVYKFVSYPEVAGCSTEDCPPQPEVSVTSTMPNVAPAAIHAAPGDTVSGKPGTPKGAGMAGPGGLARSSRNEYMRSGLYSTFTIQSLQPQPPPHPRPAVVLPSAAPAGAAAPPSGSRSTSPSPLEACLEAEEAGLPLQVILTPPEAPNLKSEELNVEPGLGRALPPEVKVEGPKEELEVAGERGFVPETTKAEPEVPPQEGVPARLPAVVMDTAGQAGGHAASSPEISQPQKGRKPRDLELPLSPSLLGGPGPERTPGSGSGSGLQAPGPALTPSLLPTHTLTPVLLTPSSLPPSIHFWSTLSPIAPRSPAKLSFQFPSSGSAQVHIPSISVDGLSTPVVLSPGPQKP
The method, boiled down: as §1

A further assay deals with T3, GABPA (Homo sapiens, UniProt Q06546 1-454).
T3 sequence: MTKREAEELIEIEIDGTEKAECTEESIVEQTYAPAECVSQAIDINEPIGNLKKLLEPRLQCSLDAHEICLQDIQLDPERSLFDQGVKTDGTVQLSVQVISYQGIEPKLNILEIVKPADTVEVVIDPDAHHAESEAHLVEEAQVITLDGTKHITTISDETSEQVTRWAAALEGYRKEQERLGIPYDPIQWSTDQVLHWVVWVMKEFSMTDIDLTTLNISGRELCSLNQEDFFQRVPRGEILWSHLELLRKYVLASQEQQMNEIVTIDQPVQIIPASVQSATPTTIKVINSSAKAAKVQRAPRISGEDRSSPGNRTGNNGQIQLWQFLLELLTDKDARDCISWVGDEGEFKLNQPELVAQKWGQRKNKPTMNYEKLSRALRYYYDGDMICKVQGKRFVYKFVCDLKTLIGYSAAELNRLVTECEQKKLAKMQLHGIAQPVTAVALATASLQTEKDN
The method, boiled down: as §1

A further assay deals with T4, ERG (Homo sapiens, UniProt P11308 1-479).
T4 sequence: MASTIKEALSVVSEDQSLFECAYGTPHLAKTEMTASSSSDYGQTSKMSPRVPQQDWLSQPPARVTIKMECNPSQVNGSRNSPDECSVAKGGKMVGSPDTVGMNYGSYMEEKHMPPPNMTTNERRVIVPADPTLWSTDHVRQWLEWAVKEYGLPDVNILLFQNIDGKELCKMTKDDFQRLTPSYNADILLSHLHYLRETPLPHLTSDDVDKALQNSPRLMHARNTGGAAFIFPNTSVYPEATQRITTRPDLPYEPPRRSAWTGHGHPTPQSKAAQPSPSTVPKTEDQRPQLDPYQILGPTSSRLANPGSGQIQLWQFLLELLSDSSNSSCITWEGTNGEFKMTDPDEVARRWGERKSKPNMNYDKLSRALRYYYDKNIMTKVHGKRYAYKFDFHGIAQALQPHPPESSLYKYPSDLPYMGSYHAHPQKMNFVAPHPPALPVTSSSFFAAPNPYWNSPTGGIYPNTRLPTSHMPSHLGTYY
The essentials: as §1

The next assay concerns the target ELF1 (Homo sapiens, UniProt P32519 1-619). The method, boiled down: as §1
A further assay addresses T5, EHF (Homo sapiens, UniProt Q9NZC4 1-300).
T5 sequence: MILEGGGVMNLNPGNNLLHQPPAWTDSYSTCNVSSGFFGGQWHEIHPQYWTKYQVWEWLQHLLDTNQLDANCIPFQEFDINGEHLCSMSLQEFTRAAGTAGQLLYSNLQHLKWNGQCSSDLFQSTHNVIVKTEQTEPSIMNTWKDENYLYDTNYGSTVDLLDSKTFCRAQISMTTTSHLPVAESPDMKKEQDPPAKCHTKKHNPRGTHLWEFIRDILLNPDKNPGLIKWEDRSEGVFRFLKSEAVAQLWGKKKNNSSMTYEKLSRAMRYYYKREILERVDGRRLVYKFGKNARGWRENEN
The essentials:
as §1

The next assay has as its target SPI1 (Homo sapiens, UniProt P17947 1-270). The essentials: as §1
The next assay has as its target SPIB (Homo sapiens, UniProt Q01892 1-262). The method, boiled down: as §1
Another assay deals with T6, ELK3 (Homo sapiens, UniProt P41970 1-407).
T6 sequence: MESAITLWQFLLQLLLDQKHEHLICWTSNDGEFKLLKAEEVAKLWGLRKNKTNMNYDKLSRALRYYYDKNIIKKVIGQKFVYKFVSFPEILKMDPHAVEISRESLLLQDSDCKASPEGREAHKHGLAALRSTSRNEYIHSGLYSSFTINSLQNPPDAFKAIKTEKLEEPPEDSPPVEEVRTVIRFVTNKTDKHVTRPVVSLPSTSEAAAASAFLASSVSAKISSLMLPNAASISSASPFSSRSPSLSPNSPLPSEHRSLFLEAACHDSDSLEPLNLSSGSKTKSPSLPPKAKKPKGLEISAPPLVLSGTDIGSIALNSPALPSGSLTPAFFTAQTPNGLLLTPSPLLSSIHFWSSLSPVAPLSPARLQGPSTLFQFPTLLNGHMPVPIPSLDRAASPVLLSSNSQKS
The essentials: as §1

The target in a further assay is T7, FEV (Homo sapiens, UniProt Q99581 1-238).
T7 sequence: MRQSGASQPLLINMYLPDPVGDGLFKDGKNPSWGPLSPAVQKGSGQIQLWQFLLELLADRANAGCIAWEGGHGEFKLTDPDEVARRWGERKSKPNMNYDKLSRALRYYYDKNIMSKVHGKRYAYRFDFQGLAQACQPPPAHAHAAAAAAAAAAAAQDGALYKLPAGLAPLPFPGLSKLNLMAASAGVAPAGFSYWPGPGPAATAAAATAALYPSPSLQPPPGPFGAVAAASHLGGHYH
The method, boiled down:
as §1

For another assay, the target named is ETV5 (Homo sapiens, UniProt P41161 1-510). The method, boiled down:
as §1

A further assay concerns the target T8, SPIC (Homo sapiens, UniProt Q8N5J4 1-248).
T8 sequence: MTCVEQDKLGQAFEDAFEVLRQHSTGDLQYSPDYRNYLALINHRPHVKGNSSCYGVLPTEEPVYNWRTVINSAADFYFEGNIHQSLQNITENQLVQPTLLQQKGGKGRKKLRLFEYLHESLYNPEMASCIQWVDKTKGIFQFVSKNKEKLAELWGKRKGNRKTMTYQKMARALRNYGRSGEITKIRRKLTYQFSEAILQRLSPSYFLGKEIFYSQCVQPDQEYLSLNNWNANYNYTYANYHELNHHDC
The method, boiled down: as §1

The target in the next assay is ELF4 (Homo sapiens, UniProt Q99607 1-663). The essentials: as §1
The target of the next assay is T9, ELK4 (Homo sapiens, UniProt P28324-2 1-405).
T9 sequence: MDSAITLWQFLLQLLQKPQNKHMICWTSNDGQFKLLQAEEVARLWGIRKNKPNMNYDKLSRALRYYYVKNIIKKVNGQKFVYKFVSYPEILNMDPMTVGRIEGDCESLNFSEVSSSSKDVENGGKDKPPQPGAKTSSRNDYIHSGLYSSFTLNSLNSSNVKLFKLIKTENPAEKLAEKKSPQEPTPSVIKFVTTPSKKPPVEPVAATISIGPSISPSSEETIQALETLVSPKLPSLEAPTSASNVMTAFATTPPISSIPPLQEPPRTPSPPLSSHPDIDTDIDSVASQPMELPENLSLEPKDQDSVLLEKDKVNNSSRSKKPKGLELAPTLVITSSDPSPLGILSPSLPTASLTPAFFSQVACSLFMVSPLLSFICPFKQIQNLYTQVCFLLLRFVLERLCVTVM
The essentials: as §1

The next assay addresses T10, ETV2 (Homo sapiens, UniProt O00321 1-342).
T10 sequence: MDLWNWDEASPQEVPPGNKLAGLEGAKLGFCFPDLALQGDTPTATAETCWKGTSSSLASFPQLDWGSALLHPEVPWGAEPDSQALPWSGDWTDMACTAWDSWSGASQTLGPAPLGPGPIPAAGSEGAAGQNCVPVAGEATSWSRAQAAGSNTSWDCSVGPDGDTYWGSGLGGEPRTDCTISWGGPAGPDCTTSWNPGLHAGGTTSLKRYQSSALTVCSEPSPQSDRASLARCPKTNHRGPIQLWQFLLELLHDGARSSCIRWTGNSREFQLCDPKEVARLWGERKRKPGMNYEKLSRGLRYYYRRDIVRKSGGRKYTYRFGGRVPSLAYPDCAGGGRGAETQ
The method, boiled down: as §1

A further assay has as its target T11, ELF3 (Homo sapiens, UniProt P78545 1-371).
T11 sequence: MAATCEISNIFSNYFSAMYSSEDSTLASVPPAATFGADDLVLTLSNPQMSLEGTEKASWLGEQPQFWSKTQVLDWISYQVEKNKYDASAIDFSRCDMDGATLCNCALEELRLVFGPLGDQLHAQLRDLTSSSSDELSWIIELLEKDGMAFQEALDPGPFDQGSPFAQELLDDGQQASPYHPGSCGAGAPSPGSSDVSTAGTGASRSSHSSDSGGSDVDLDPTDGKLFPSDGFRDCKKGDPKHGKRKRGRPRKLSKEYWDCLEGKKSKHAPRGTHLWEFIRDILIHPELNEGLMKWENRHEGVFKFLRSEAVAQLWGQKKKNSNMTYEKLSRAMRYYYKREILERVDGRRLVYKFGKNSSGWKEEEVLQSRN
The essentials:
as §1

A further assay concerns the target ETV1 (Homo sapiens, UniProt P50549 1-477). The essentials: as §1

Sequence of ELF4 (Q99607 whole entry): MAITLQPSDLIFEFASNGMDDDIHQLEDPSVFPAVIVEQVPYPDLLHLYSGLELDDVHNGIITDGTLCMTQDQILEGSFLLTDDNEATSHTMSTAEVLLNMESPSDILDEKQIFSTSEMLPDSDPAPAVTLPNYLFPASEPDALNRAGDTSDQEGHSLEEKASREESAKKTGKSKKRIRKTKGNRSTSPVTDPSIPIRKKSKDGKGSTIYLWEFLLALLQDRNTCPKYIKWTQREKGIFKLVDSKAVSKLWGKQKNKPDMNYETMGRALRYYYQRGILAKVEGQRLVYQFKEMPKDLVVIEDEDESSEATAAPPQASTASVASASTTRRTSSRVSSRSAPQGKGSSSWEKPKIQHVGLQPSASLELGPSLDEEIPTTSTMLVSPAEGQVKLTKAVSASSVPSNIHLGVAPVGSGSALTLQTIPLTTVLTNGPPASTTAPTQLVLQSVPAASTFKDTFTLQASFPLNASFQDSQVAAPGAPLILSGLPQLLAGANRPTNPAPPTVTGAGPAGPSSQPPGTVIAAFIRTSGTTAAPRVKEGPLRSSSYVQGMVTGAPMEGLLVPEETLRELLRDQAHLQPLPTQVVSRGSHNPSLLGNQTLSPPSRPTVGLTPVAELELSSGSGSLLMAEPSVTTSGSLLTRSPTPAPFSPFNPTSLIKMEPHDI
Sequence of ETV1 (P50549 whole entry): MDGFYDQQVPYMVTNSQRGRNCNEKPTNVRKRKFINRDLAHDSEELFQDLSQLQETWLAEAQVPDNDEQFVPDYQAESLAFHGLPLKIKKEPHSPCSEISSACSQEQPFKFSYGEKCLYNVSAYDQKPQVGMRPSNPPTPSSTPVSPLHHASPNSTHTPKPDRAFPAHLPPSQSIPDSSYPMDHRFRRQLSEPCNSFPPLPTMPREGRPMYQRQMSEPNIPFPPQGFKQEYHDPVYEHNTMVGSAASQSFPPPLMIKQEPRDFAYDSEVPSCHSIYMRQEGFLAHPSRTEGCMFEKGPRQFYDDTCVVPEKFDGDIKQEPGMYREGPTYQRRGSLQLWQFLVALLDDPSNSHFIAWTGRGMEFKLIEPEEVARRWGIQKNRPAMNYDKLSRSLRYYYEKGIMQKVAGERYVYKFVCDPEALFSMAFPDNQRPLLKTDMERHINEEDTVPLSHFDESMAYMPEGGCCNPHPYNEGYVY
Sequence of ETV5 (P41161 whole entry): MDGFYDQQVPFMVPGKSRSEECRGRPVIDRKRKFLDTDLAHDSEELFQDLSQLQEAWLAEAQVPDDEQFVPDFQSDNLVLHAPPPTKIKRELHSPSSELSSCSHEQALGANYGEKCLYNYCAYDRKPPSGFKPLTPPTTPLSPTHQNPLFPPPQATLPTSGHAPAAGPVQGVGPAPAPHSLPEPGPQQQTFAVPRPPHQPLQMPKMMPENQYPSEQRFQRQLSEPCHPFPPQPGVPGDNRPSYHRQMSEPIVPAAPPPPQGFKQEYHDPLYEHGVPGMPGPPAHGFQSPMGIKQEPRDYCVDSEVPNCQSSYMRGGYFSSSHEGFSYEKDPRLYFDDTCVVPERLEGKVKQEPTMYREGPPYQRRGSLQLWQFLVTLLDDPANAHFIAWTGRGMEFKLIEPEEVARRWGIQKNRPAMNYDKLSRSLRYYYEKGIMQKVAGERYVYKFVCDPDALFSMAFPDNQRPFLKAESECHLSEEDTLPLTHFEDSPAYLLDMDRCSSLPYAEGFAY
Sequence of SPIB (Q01892 whole entry): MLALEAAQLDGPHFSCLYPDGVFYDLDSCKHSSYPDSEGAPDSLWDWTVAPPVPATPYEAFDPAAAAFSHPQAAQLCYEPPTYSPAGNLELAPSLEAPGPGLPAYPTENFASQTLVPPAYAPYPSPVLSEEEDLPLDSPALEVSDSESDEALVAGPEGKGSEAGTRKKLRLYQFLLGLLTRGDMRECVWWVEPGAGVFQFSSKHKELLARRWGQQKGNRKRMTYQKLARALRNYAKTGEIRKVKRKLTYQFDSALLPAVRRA
Sequence of ELF1 (P32519 whole entry): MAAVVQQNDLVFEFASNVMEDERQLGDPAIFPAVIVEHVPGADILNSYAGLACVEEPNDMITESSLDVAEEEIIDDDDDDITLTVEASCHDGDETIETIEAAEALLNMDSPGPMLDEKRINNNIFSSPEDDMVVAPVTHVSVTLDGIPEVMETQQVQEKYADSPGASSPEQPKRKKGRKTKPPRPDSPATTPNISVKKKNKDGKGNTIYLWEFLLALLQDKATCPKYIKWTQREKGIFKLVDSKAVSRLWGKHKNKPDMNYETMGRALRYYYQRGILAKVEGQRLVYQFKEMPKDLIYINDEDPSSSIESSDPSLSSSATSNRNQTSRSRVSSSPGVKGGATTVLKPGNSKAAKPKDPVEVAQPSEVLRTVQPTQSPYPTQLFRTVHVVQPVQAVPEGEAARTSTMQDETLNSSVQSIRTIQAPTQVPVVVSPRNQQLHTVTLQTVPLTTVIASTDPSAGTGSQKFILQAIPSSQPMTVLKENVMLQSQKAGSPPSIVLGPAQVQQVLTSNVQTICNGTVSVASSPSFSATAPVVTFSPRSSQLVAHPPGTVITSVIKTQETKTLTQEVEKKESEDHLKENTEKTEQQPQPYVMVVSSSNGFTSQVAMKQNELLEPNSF

With CATCAC, the binding signal with FLI1 was 1.1 fold enrichment (6-mer frequency, TF over GST control); in the assay with ELK1, 1.1 fold enrichment (6-mer frequency, TF over GST control); with GABPA it was 1.18 fold enrichment (6-mer frequency, TF over GST control); with ERG, 1.15 fold enrichment (6-mer frequency, TF over GST control); with ELF1, 1.19 fold enrichment (6-mer frequency, TF over GST control); with EHF, 1.13 fold enrichment (6-mer frequency, TF over GST control). For the same sequence, the binding signal was 1.11 fold enrichment (6-mer frequency, TF over GST control) in the assay with SPI1; 1.11 fold enrichment (6-mer frequency, TF over GST control) with SPIB; 1.05 fold enrichment (6-mer frequency, TF over GST control) with ELK3; 1.16 fold enrichment (6-mer frequency, TF over GST control) with FEV; 1.13 fold enrichment (6-mer frequency, TF over GST control) with ETV5; 1.26 fold enrichment (6-mer frequency, TF over GST control) with SPIC. The binding signal was 1.12 fold enrichment (6-mer frequency, TF over GST control) with ELF4; 1.29 fold enrichment (6-mer frequency, TF over GST control) with ELK4; 1.11 fold enrichment (6-mer frequency, TF over GST control) with ETV2; 1.14 fold enrichment (6-mer frequency, TF over GST control) with ELF3; 1.1 fold enrichment (6-mer frequency, TF over GST control) with ETV1.
